From PubChem BioAssay AID1030 (National Center for Advancing Translational Sciences (NCATS), 2008)
In all, about 220,000 compounds went through this assay and about 16,000 (7.3%) were called active. Not shown: some 25% with an inconclusive outcome. Calls follow the shape of the dose curve; as a rule, active = well fitted inhibition curve with a large enough effect (not every such curve was filed as active); inconclusive = small, poorly fitted or top-dose-only effect, or another doubt; inactive = no such curve, though single readings can be large or run the other way. The sample as a whole holds a higher share of actives than the screen did.

biological target: Aldehyde dehydrogenase 1A1 (Homo sapiens) (UniProt P00352); experiment: qHTS Assay for Inhibitors of Aldehyde Dehydrogenase 1 (ALDH1A1); settings: Purified ALDH1A1, NADH fluorescence, propionaldehyde substrate; series mostly up to 75.3 µM; activity, negative = inhibition: at the top concentration;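 as to activity, negative = inhibition: plate controls were no enzyme wells and a reference inhibitor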
Potency is read from the fitted curve at half-maximal effect.

Chain of Aldehyde dehydrogenase 1A1 (Homo sapiens) (P00352 whole entry, looked up): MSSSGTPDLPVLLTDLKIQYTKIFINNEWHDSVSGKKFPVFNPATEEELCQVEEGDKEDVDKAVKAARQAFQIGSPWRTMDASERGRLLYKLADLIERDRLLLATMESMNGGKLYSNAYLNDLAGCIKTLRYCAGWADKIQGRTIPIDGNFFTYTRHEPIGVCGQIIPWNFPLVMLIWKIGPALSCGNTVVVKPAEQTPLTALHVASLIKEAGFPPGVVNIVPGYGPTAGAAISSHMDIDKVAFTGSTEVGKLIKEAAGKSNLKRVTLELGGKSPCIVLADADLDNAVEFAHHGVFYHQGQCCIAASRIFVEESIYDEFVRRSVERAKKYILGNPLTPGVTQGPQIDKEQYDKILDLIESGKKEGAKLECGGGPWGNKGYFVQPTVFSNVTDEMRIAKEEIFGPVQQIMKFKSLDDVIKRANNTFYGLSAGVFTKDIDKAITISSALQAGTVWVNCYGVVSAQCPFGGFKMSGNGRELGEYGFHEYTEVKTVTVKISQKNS

activity, negative = inhibition, inactive:
O=C(NCc1ccco1)c1nn2cccnc2c1Cl -8.83%
Cc1ccc(S(=O)(=O)NCCc2nnc3ccc(SCc4cccnc4)nn23)cc1 -5.59%
COc1cccc(-n2c(Cc3cc(=O)[nH]c(=O)[nH]3)nnc2SCC(=O)Nc2ccccc2)c1 -2.15%
O=C(N1CCCCC1)N1CCN(C(=O)N2CCCCC2)CC1 -13.2%
O=C(CCCCn1c(=O)[nH]c2ccccc2c1=O)NCc1ccc2c(c1)OCO2 7.65%
COc1cc(-c2nnn(CC(=O)NCc3ccccc3)n2)cc(OC)c1OC 3.6%
CCCNC(=S)N1CCCC(c2nc3ccccc3[nH]2)C1 (configuration not stated) 9.56%
O=C(CNC(=O)c1cc(=O)[nH]c2ccccc12)Nc1ccc(F)c(F)c1 -11.6%
COc1ccc(OC)c(S(=O)(=O)Nc2cccc(-c3ccc4nncn4n3)c2)c1 0.157%
Cc1ccc(-c2noc(CSc3nnc(-c4cccs4)n3C)n2)cc1 -10.9%
COC(=O)C(CC(=O)Nc1cc(C)ccc1C)Nc1ccccc1OC (configuration not stated) 4.82%
COc1cccc(C(=O)N2CCCC(CCC(=O)NCc3ccc(F)c(F)c3)C2)c1 (configuration not stated) -7.32%
Cn1cc(CCC(=O)N2CCCC(C(=O)c3ccc(C(C)(C)C)cc3)C2)cn1 (configuration not stated) -17.2%
CCC(CC)NC(=O)/C=C/c1cccc([N+](=O)[O-])c1 -3.2%
CCC(C)[C@@H](C(=O)N1CCNCC1)n1cc(CCCCN)nn1 (some centres not stated) 2.27%
O=C(Cc1ccccc1)NNC1CC(=O)N(c2ccc(Br)cc2)C1=O (configuration not stated) 3.95%
CCN(CC)C(=O)CS(=O)CC(=O)Nc1cc(OCCOC)c(Cl)cc1Cl (configuration not stated) 0.334%
CCNC(=S)N1CCN(C(=O)c2ccco2)CC1 8.19%
CCn1c(CNC(=O)c2ccc(OC)c(OC)c2)nnc1SCC(=O)Nc1ccccc1 -7.28%
NC(=O)Cc1nc2scc(-c3ccc(Cl)cc3)c2c(=O)[nH]1 -1.08%
COc1ccc(CCNC(=O)c2cc(-c3ccc4c(c3)OCO4)on2)cc1OC 8.9%
O=C(COc1cccc2ccccc12)Nc1cc(S(=O)(=O)N2CCOCC2)ccc1N1CCOCC1 -7.3%
Cc1cc(C)cc(OCC(=O)NNC(=O)CCN2C(=O)c3ccccc3C2=O)c1 -8.44%
COc1cccc2cc(S(=O)(=O)c3ccc(C)cc3)/c(=N/NS(=O)(=O)c3ccc(C)cc3)oc12 8.38%
CC(C)(C)C(=O)NCCCNc1ccc([N+](=O)[O-])cc1 -7.51%
CSc1cc(C)[nH]c(=O)n1 3.77%
Cc1ccc(COc2ccc(/C=N/NC(=O)CN3CCCCC3)cc2)cc1 8.06%
COc1ccc([N+](=O)[O-])cc1NC(=O)C(C)OC(=O)C1c2ccccc2Oc2ccccc21 (configuration not stated) 4.85%
CCOc1ccc(N2C(=O)Nc3ccccc3C2(O)C(=O)NCc2ccco2)cc1 (configuration not stated) -5.74%
Cc1cc(C(=O)Nc2ccccc2N2CCOCC2)c2ccccc2n1 -2.76%
CSc1ncccc1C(=O)N1CCCC(CCC(=O)NCc2ccccc2F)C1 (configuration not stated) -1.19%
CCN(CC)c1ccc(/C=N/Nc2nc(C)cc(C)n2)c(O)c1 2.46%
COc1ccc(/C=C/C(=O)c2ccc(NS(=O)(=O)c3ccc(C)cc3)cc2)cc1O -11%
Cc1cccc(CN2CCN(Cc3cnn(-c4ccccc4F)c3)CC2CCO)n1 (configuration not stated) -3.37%
Nc1nc2c(ncn2[C@@H]2O[C@H](COP(=O)(O)OP(=O)(O)OP(=O)(O)O)[C@@H](O)C2O)c(=O)[nH]1 (some centres not stated) 4.41%
CC(CCc1ccccc1)NC(=O)c1ccc(Br)o1 (configuration not stated) -52.6%
COc1ccc(NC(=O)CSc2nc(C)cs2)cc1 3.7%
Cc1ccc(CN2CCN(Cc3ccc4ncccc4c3)CC2CCO)cc1 (configuration not stated) 10.3%
CSc1nc(O)c(Cc2ccccc2)c(=O)[nH]1 -0.847%
CN(C)C(CNC(=O)Cc1ccc([N+](=O)[O-])cc1)c1ccccc1 (configuration not stated) 0.871%
CCCCCC1CCC(c2nnc(SCC(C)=O)o2)CC1 (configuration not stated) -4.68%
COc1ccc(C/C(N)=N/OC(=O)c2ccco2)cc1OC 5.69%
CC1(C)C(C=C(Cl)Cl)C1C(=O)N(Cc1ccc(Cl)cc1)C1CCS(=O)(=O)C1 (configuration not stated) -1.61%
C=CCn1c(COc2ccccc2)nnc1SCC(=O)NCC(=O)OCC 8.67%
CCN(CC)S(=O)(=O)c1cccc(C(=O)Nc2ccccc2)c1 -7.46%
O=C(c1cccc(F)c1)N1CCN(c2ccc([N+](=O)[O-])c3cccnc23)CC1 -6.77%
Clc1ccc(N/N=C/c2cccs2)nn1 -10.1%
NS(=O)(=O)c1ccc(NC(=O)COC(=O)CCc2c[nH]c3ccccc23)cc1 -1.24%
Cc1cc(C)nc(N2CCC(C(=O)Nc3ccc4c(c3)OCCO4)CC2)n1 -1.55%
CC1=CC(=C(C#N)c2nc3ccccc3s2)C=C(C)N1c1ccc(F)cc1F -9.49%
c1ccc2sc(SCCSc3nc4ccccc4s3)nc2c1 3.19% [at 13.5 µM]
CC(C)CCN1CCN(Cc2cn[nH]c2C2CCCCC2)CC1CCO (configuration not stated) 1.48%
Nc1cc(=O)nc(SCc2ccccc2)n1Cc1ccco1 12.6%
COc1ccc(F)c(-c2nc(CN3CCC(c4ccccc4)CC3)c(C)o2)c1 -4.43%
CC(C)CN1CCNC(=O)C1CC(=O)N(C)CC1CCOCC1 (configuration not stated) -15.6%
Cc1nnc(N/N=C/c2ccccn2)[nH]c1=O 14.6%
CC(C)CCN1CCN(Cc2ccc(C(F)(F)F)cc2)CC1CCO (configuration not stated) 0.124%
Cc1ccc(C(=O)N/C(=C/c2cccs2)C(=O)N2CCCCC2)cc1 -6.46%

Potency, active:
O=C(CN1CCN(c2ccc(O)cc2)CC1)NC1CCCc2ccccc21 (configuration not stated) 11.2 µM
COc1ccccc1CSc1ncc(-c2ccc([N+](=O)[O-])cc2)[nH]1 28.2 µM
O=C(CSC1=Nc2ccccc2C2=NC(CC(=O)NCc3ccco3)C(=O)N12)NCc1ccco1 (configuration not stated) 7.94 µM
COc1cc(NC(=S)NNC(=O)CC(C)C)c(OC)cc1Cl 25.1 µM
COc1ccc(Cn2nnc3c(=O)[nH]c(C4CCN(C(=O)c5ccccc5Cl)CC4)nc32)cc1 14.1 µM
CCCCCC(=O)NC(=S)NNC(=O)c1ccc([N+](=O)[O-])cc1 14.1 µM
C/C(CC1CC(C)(C)OC1=O)=N/Nc1nc(-c2ccccc2)cs1 (configuration not stated) 7.94 µM
Cc1cc(O)ccc1-c1cnc2ccccc2n1 28.2 µM
COc1ccc(C(C)=O)cc1CSc1nc2nc(C)cc(C)n2n1 20 µM
O=C(CCCN1C(=O)C2C3C=CC(C3)C2C1=O)N1CCN(c2ccccc2)CC1 (configuration not stated) 12.6 µM
Cc1ccccc1CN1C[C@@H]2C[C@@H](c3cn(C)nc3-c3ccccc3)N3CCC[C@@]23C1=O 1.58 µM
O=C1/C(=C\c2ccsc2)NC(=S)N1c1ccccc1 28.2 µM
Cc1ccc(CSCC(N)C(=O)O)cc1 (configuration not stated) 31.6 µM
CS(=O)(=O)c1ccc2nnn(OCC(=O)Nc3cccc(C#N)c3)c2c1 10 µM
